Screening data from PubChem.
ClpP mod = qHTS Assay for Activators of ClpP. ATP-dependent Clp protease proteolytic subunit (Bacillus subtilis (strain 168)), P80244. hit rate 1.9% among 340,000. Potency, µM (highest dose often 57.5 µM). purified B. subtilis ClpP, FRET peptide cleavage, 20 min; active = well fitted falling curve with a large enough effect; inconclusive = small, poorly fitted or top-dose-only effect; inactive = no such curve, though single readings can be large or run the other way; note: the source files actives as falling curves though it sought activators and does not explain the sign; nearly all actives have a fitted effect of over 65% in size
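Purified B. subtilis ClpP, 10 microg/mL final in Tris/HCl pH8 with KCl, BSA, glycerol and Tween-20, cleaved an Abz/nitrotyrosine-quenched decapeptide. Fluorescence (ex 320, em 430) was read at 0 and 20 min at room temperature. Delta was normalized to 5.8 microM ADEP and DMSO/no-enzyme controls.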
D3 antag = antagonists of human D3 dopamine receptor; P35462; D3R cells, DiscoveRx beta-arrestin luminescence, antagonist mode; active compounds read low; max response, negative = inhibition, %; hit rate 2.5% among 360,000; in the data active = max response below about -50%; inconclusive = no clear call, values can overlap the other calls
Target sequence (P35462 whole entry, looked up): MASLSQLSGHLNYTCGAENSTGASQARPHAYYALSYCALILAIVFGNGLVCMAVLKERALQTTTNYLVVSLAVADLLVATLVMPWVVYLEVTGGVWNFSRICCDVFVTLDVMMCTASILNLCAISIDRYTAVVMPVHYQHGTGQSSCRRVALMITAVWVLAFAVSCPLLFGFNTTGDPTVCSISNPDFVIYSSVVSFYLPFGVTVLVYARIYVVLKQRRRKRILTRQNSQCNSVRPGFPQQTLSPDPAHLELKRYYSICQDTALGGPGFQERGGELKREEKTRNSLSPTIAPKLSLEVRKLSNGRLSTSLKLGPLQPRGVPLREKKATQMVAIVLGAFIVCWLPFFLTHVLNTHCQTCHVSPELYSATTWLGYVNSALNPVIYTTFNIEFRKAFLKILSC
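Cells plated overnight at 1500 cells/well, then exposed to library compounds with dopamine controls for 90 minutes at 37 degrees C. DiscoveRx reagent added for 30–60 minutes at room temperature; luminescence read, quantitative HTS format.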
IL-1B inflam inh = inflammasome signaling inhibition, IL-1 beta readout | THP-1 LPS/ATP IL-1B secretion, AlphaLISA, 16 h; active compounds read low | hit rate 4.7% among 360,000 | AID 743279 | activity change, % at 57.5 µM; in the data active = activity change below about -50%; inconclusive = mostly about -30% to -49%
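Secreted IL-1B measured by AlphaLISA bead assay after 16 h compound exposure of THP-1 cells; compounds (final up to 57.5 uM) added 1 h before LPS (250 ng/mL) and ATP (1.25 mM) stimulation; lower signal means less secretion.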
DRD3 agonist = agonists of human D3 dopamine receptor; P35462; D3R DiscoveRx beta-arrestin cells, luminescence, 90 min; max activation, %; hit rate 0.58% among 410,000; AID 652048; in the data active = max activation above about 30%
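Agonist mode: compounds and dopamine controls were applied to plated cells for 90 min at 37 degrees C after an overnight attachment at 1500 cells/well. Luminescent read-out followed 30 - 60 minutes at room temperature with DiscoveRx detection reagent.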
DT40 TDP1 CPT = growth inhibition of DT40 Tdp1-/-;hTDP1 cells with camptothecin (screen for TDP1 inhibitors); chicken DT40 Tdp1-/-;hTDP1 cells + 20 nM CPT, ATP luminescence, 48 h; Potency, µM (titrated, usually from 46.2 µM), hits mostly inhibitors; hit rate 12% among 420,000; AID 686979; note: nearly all actives have a fitted effect of over 55% in size
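Cell growth measured by CellTiter-Glo luminescence after a minimum 48 h, 37 C compound exposure with 20 nM CPT in Tdp1-knockout DT40 cells stably expressing hTDP1, seeded 400/well; qHTS titration format.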
DT40 TDP1 no CPT = qHTS for Inhibitors of human tyrosyl-DNA phosphodiesterase 1 (TDP1): qHTS in cells in absence of CPT. DT40 Tdp1-/- hTDP1 cells, no CPT, ATP luminescence, 48 h. Potency, µM (highest dose often 46.2 µM), usual class: inhibitors. hit rate 15% among 420,000. AID 686978, 2013; note: nearly all actives have a fitted effect of over 55% in size
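Luminescent ATP content (CellTiter-Glo) served as the growth readout. Knockout chicken DT40 cells expressing human TDP1 were exposed to compounds without camptothecin for a minimum 48 hr at 37 °C.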
A number is an active result. Compounds with a hit are over-represented: about 21% of the library has one in this group of screens. Unless noted, calls come from the whole dose curve; as a rule, active = well fitted inhibition curve with a large enough effect; inconclusive = small, poorly fitted or top-dose-only effect; inactive = flat fitted curve, though single readings scatter.

How did Cc1cc(-n2c(SCc3ccccc3F)nc3[nH]ncc3c2=O)ccc1Cl do in these assays?
ClpP mod: inactive; DRD3 agonist: inactive; DT40 TDP1 CPT: inconclusive; DT40 TDP1 no CPT: 16.4µM

What do the screens show for `Cc1ccc(C)c(N2CCN(C(=O)C3CCN(c4nc(-c5ccc(C(C)C)cc5)no4)CC3)CC2)c1`?
ClpP mod: inactive; DRD3 agonist: inactive; DT40 TDP1 CPT: inconclusive; DT40 TDP1 no CPT: 10µM

What do the screens show for `CCOC(=O)c1c(S(=O)(=O)NCC(=O)Nc2ccc(F)cc2F)c(C)n(C)c1C`?
ClpP mod: inactive; D3 antag: inactive; IL-1B inflam inh: inactive; DRD3 agonist: inactive; DT40 TDP1 CPT: inactive; DT40 TDP1 no CPT: inactive

What do the screens show for `O=S(=O)(c1cccs1)N1CCN(CCOc2ccc(Cl)cc2)CC1`?
ClpP mod: inactive; D3 antag: inactive; IL-1B inflam inh: -59; DRD3 agonist: inactive; DT40 TDP1 CPT: inconclusive; DT40 TDP1 no CPT: inconclusive

How did Cc1ccc(SCc2nc(-c3ccc(C(=O)NCc4ccccc4Cl)cc3)oc2C)cc1 do in these assays?
ClpP mod: inactive; DRD3 agonist: inactive; DT40 TDP1 CPT: 8.2µM; DT40 TDP1 no CPT: 9.2µM

Results for O=C(NC(=O)c1c(Cl)cccc1Cl)Nc1ccc(Oc2cccnc2)nc1 ?
ClpP mod: inactive; D3 antag: inactive; IL-1B inflam inh: inactive; DRD3 agonist: inactive; DT40 TDP1 CPT: inactive; DT40 TDP1 no CPT: inconclusive

How did CCCOc1ccc(C2c3c(-c4ccccc4O)n[nH]c3C(=O)N2CCCOCC)cc1OCC (stereo unspecified) do in these assays?
ClpP mod: inactive; DRD3 agonist: inactive; DT40 TDP1 CPT: 23µM; DT40 TDP1 no CPT: inconclusive

How did OC(COc1ccc(Br)cc1)CN1CCOCC1 (stereo unspecified) do in these assays?
ClpP mod: inactive; D3 antag: inactive; IL-1B inflam inh: inactive; DRD3 agonist: inactive; DT40 TDP1 CPT: inactive; DT40 TDP1 no CPT: inactive

How did CCOc1ccc(-n2c(SCC(N)=O)nc3c([nH]c4ccccc43)c2=O)cc1 do in these assays?
ClpP mod: inactive; D3 antag: inconclusive; IL-1B inflam inh: inactive; DRD3 agonist: inactive; DT40 TDP1 CPT: 13µM; DT40 TDP1 no CPT: inconclusive

Results for C=CCNc1ncnc2ccccc12 ?
ClpP mod: inactive; D3 antag: inactive; IL-1B inflam inh: inactive; DRD3 agonist: inactive; DT40 TDP1 CPT: inconclusive; DT40 TDP1 no CPT: inactive

Results for COC(=O)C1(C(F)(F)F)C2C=CC(C2)N1S(=O)(=O)c1ccc(C)cc1 (stereo unspecified) ?
D3 antag: inactive; IL-1B inflam inh: inactive; DRD3 agonist: inactive; DT40 TDP1 CPT: 23µM; DT40 TDP1 no CPT: 21µM

How did Cc1ccc(C(=O)NNC(=O)Cn2nnc3ccccc32)cc1 do in these assays?
D3 antag: inactive; IL-1B inflam inh: inactive; DRD3 agonist: inactive; DT40 TDP1 CPT: inactive; DT40 TDP1 no CPT: inactive

Results for CC1CC(Nc2ccccc2N)=CC(=O)O1 (stereo unspecified) ?
ClpP mod: inactive; D3 antag: inactive; IL-1B inflam inh: inactive; DRD3 agonist: inactive; DT40 TDP1 CPT: inactive; DT40 TDP1 no CPT: inactive

Results for COc1ccc(/C=C2\N=C3CCCCCN3C2=O)cc1 ?
D3 antag: inactive; IL-1B inflam inh: inactive; DRD3 agonist: inactive; DT40 TDP1 CPT: inactive; DT40 TDP1 no CPT: inactive

Results for COC(=O)c1sccc1NC(=O)c1c(Cl)cnn1C ?
ClpP mod: inactive; D3 antag: inactive; IL-1B inflam inh: inactive; DRD3 agonist: inactive; DT40 TDP1 CPT: inactive; DT40 TDP1 no CPT: inactive

Results for CCN(CC)CCNC(=O)C1CCCN(c2ncnc3onc(C)c23)C1 (stereo unspecified) ?
ClpP mod: inactive; DRD3 agonist: inactive; DT40 TDP1 CPT: inactive; DT40 TDP1 no CPT: inactive
